Active and inactive are the calls of the source.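 The calls were made as follows, unless noted: active = compounds whose cell count with miR-34 switched on is under 0.7 times the count with it off; inactive = the rest.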

A short description of experiment [1]: sensitizers of A549 cells to miR-34 induction, primary screen, imaging, A549 dox-inducible miR-34, nuclei and caspase counts (AID 1347080). The settings on record: A549 miR-34 inducible, Hoechst nuclei count, 48 h.
Experiment [2] can be described thus: survival rescue of mitochondrial mutant cells in low glucose, primary screen, MELAS cybrids, Rieske KO mouse fibroblasts, CellTiter-Glo (AID 1508586;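 active = mean z-score across replicates of 1.96 or higher in either the MELAS or the Rieske mutant cell line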;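 also: z relative to plate mean and SD of compound and empty wells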). On the technique in general: In ATP-based viability assays light output follows the ATP content of the culture.
The mark [3] stands for this setting: stronger effect = lower value, cell number ratio, induced over uninduced.
Setting [4] is: measured here: relative caspase fold change +Dox/-Dox.
Setting [5] is: measured here: total cells with miR-34 induction, stronger effect = lower value.
The mark [6] stands for this setting: measured here: total cells without miR-34 induction.
Where [7] appears, read: MELAS cybrid survival, CellTiter-Glo 48 h, stronger effect = higher value.
The mark [8] stands for this setting: Rieske KO mouse fibroblast survival, CellTiter-Glo 72 h.
Also: test concentration not given here.

On to `O=S(=O)(NCCNCC=Cc1ccc(Br)cc1)c1cccc2cnccc12`, for which the fold change is 0.834 (inactive) in experiment [1] (setting [3]) and 0.904 in experiment [1] (setting [4]). Also, the cell count in experiment [1] (setting [5]) was 8100; in experiment [1] (setting [6]) it was 9710. Moreover, the figures for the z-score in experiment [2] (setting [7]) and in experiment [2] (setting [8]) were -0.305 (inactive) and 0.0221, respectively.

For `CNc1nc(Nc2cn(C(C)(C)C#N)nc2C)ncc1C(F)(F)F`, the fold change was 0.858 (inactive) in experiment [1] (setting [3]) and 0.457 in experiment [1] (setting [4]). Besides, the cell count in experiment [1] (setting [5]) is 7920; in experiment [1] (setting [6]), 9230. In addition, the z-score was -0.302 (inactive) in experiment [2] (setting [7]) and 0.79 in experiment [2] (setting [8]).

`O=C(NCc1ccc(Oc2ccccc2)cc1)c1nc(-c2cc(Br)c(O)c(Br)c2)no1`: the fold change in experiment [1] (setting [3]) was 0.903 (inactive); in experiment [1] (setting [4]) it was 0.842. The cell count in experiment [1] (setting [5]) is 7380; in experiment [1] (setting [6]), 8170. In addition, the figures for the z-score in experiment [2] (setting [7]) and in experiment [2] (setting [8]) were -0.2 (inactive) and -0.275, respectively.

`CC(=O)Nc1cccc2c1c(Sc1ccc(Cl)cc1)c(C)n2CC(=O)O`: the figures for the fold change in experiment [1] (setting [3]) and in experiment [1] (setting [4]) were 0.864 (inactive) and 0.281, respectively. In addition, the cell count in experiment [1] (setting [5]) is 7890; in experiment [1] (setting [6]) it was 9130. Besides, the z-score was -0.287 (inactive) in experiment [2] (setting [7]) and -2.23 in experiment [2] (setting [8]).

For `C=CC1=C(C(=O)O)N2C(=O)[C@H](NC(=O)C(=NO)c3csc(N)n3)[C@H]2SC1`, the fold change was 0.881 (inactive) in experiment [1] (setting [3]) and 1.23 in experiment [1] (setting [4]). The cell count came out at 7750 in experiment [1] (setting [5]) and 8790 in experiment [1] (setting [6]). The z-score in experiment [2] (setting [7]) was -0.382 (inactive); in experiment [2] (setting [8]) it was 0.812.

Take `CNC(=C[N+](=O)[O-])NCCSCc1ccc(CN(C)C)o1`: the fold change in experiment [1] (setting [3]) is 0.921 (inactive); in experiment [1] (setting [4]), 0.82. Also, the figures for the cell count in experiment [1] (setting [5]) and in experiment [1] (setting [6]) were 7800 and 8470, respectively. In addition, the z-score was -0.3 (inactive) in experiment [2] (setting [7]) and -0.112 in experiment [2] (setting [8]).

For the compound `C#C[C@@]1(O)CC[C@H]2[C@@H]3CCc4cc(OC)ccc4[C@@H]3CC[C@@]21C`, the fold change in experiment [1] (setting [3]) is 0.921 (inactive); in experiment [1] (setting [4]), 0.824. Moreover, the figures for the cell count in experiment [1] (setting [5]) and in experiment [1] (setting [6]) were 7730 and 8400, respectively. For the same compound, the z-score was -0.343 (inactive) in experiment [2] (setting [7]) and 0.814 in experiment [2] (setting [8]).

In the case of `COc1cc2ncnc(Nc3ccc(F)c(Cl)c3)c2cc1NC(=O)C=CCN1CCCCC1`, the fold change was 1.12 (inactive) in experiment [1] (setting [3]) and 0.707 in experiment [1] (setting [4]). For the same compound, the cell count in experiment [1] (setting [5]) was determined as 3310; in experiment [1] (setting [6]), 2960. Moreover, the z-score in experiment [2] (setting [7]) is -0.496 (inactive); in experiment [2] (setting [8]), -1.94.

As to `CC1(C)C(O[C@H]2OC(C(=O)O)C(O)C(O)C2O[C@@H]2OC(C(=O)O)C(O)C(O)C2O)CC[C@@]2(C)[C@H]3C(=O)C=C4[C@@H]5C[C@@](C)(C(=O)O)CC[C@]5(C)CC[C@@]4(C)[C@]3(C)CC[C@@H]12` (stereo partly drawn), the fold change was 0.946 (inactive) in experiment [1] (setting [3]) and 0.91 in experiment [1] (setting [4]). The cell count in experiment [1] (setting [5]) is 7600; in experiment [1] (setting [6]) it was 8030. The z-score in experiment [2] (setting [7]) was -0.278 (inactive); in experiment [2] (setting [8]) it was -0.114.

In the case of `CCN(CC)C(=O)C(C#N)=Cc1cc(O)c(O)c([N+](=O)[O-])c1`, the fold change in experiment [1] (setting [3]) is 1.2 (inactive); in experiment [1] (setting [4]), 1.41. For the same compound, the cell count came to 8600 in experiment [1] (setting [5]) and 7190 in experiment [1] (setting [6]). Further, the z-score in experiment [2] (setting [7]) is -0.263 (inactive); in experiment [2] (setting [8]) it was -0.169.

In the case of `CN(C)CCC=C1c2ccccc2Sc2ccc(Cl)cc21`, the fold change in experiment [1] (setting [3]) was 1.02 (inactive); in experiment [1] (setting [4]), 0.667. The cell count was found to be 7540 in experiment [1] (setting [5]) and 7420 in experiment [1] (setting [6]). Also, the figures for the z-score in experiment [2] (setting [7]) and in experiment [2] (setting [8]) were -0.469 (inactive) and -0.0938, respectively.

For `CC1C(=O)O[C@H]2C(O)C34C5CC(C(C)(C)C)C36C(O)C(=O)O[C@H]6O[C@]4(C(=O)O5)[C@@]12O` (stereo partly drawn), the fold change is 0.925 (inactive) in experiment [1] (setting [3]) and 1.45 in experiment [1] (setting [4]). The figures for the cell count in experiment [1] (setting [5]) and in experiment [1] (setting [6]) were 7630 and 8250, respectively. Further, the z-score is -0.353 (inactive) in experiment [2] (setting [7]) and -0.351 in experiment [2] (setting [8]).

Turning to `COC1C(O)CC(=O)OC(C)CC=CC=CC(OC2CCC(N(C)C)C(C)O2)C(C)CC(CC=O)C1OC1OC(C)C(OC2C[C@](C)(O)C(O)C(C)O2)C(N(C)C)C1O` (stereo partly drawn), the fold change in experiment [1] (setting [3]) is 0.934 (inactive); in experiment [1] (setting [4]), 0.625. Moreover, the cell count in experiment [1] (setting [5]) came to 8350; in experiment [1] (setting [6]), 8940. Moreover, the z-score in experiment [2] (setting [7]) was -0.212 (inactive); in experiment [2] (setting [8]), -0.158.

With `NC(=O)NN=Cc1ccc([N+](=O)[O-])o1`, the results for the fold change in experiment [1] (setting [3]) and in experiment [1] (setting [4]) were 0.88 (inactive) and 0.871, respectively. For the same compound, the cell count turned out to be 7280 in experiment [1] (setting [5]) and 8270 in experiment [1] (setting [6]). Also, the z-score in experiment [2] (setting [7]) is -0.0834 (inactive); in experiment [2] (setting [8]), -0.616.

As to `Cc1cc(Cn2cnc3c2CC(C(=O)O)N(C(=O)C(c2ccccc2)c2ccccc2)C3)ccc1N(C)C` (stereo not drawn), the fold change in experiment [1] (setting [3]) was 0.92 (inactive); in experiment [1] (setting [4]), 0.34. The cell count in experiment [1] (setting [5]) worked out at 8010; in experiment [1] (setting [6]), 8710. Besides, the z-score in experiment [2] (setting [7]) was 0.9 (inactive); in experiment [2] (setting [8]), -1.41.

In the case of `O=C(NNc1nc2cc(F)ccc2n2cccc12)c1cnccn1`, the fold change in experiment [1] (setting [3]) was 0.939 (inactive); in experiment [1] (setting [4]), 0.345. The cell count in experiment [1] (setting [5]) was found to be 2180; in experiment [1] (setting [6]), 2330. Besides, the results for the z-score in experiment [2] (setting [7]) and in experiment [2] (setting [8]) were 1.52 (inactive) and -2.55, respectively.

For the compound `O=C1NC(=O)C(=Cc2ccc3nccc(-c4ccncc4)c3c2)S1`, the fold change in experiment [1] (setting [3]) was 0.936 (inactive); in experiment [1] (setting [4]) it was 0.601. Further, the values for the cell count in experiment [1] (setting [5]) and in experiment [1] (setting [6]) were 1700 and 1820, respectively. Further, the results for the z-score in experiment [2] (setting [7]) and in experiment [2] (setting [8]) were 0.995 (inactive) and -1.12, respectively.

Take `CC(=O)Nc1nc2c(Oc3cc(-c4ccc(C(F)(F)F)cc4)ncn3)cccc2s1`: the figures for the fold change in experiment [1] (setting [3]) and in experiment [1] (setting [4]) were 0.981 (inactive) and 0.45, respectively. Further, the cell count in experiment [1] (setting [5]) is 8510; in experiment [1] (setting [6]), 8670. The values for the z-score in experiment [2] (setting [7]) and in experiment [2] (setting [8]) were -0.457 (inactive) and -0.29, respectively.

As for `C[C@]12CC[C@H]3c4ccc(O)cc4CC[C@H]3[C@@H]1CCC2O` (stereo partly drawn), the fold change in experiment [1] (setting [3]) was 0.784 (inactive); in experiment [1] (setting [4]), 0.957. Further, the cell count in experiment [1] (setting [5]) came out at 6520; in experiment [1] (setting [6]), 8310. Moreover, the z-score was -0.389 (inactive) in experiment [2] (setting [7]) and -0.286 in experiment [2] (setting [8]).

As to `CC1O[C@@H](OC2C(Oc3cc(O)c(C(=O)CCc4ccc(O)cc4)c(O)c3)OC(CO)C(O)C2O)C(O)C(O)C1O` (stereo partly drawn), the fold change in experiment [1] (setting [3]) was 0.973 (inactive); in experiment [1] (setting [4]) it was 0.587. In addition, the cell count is 8080 in experiment [1] (setting [5]) and 8300 in experiment [1] (setting [6]). Also, the z-score in experiment [2] (setting [7]) is -0.155 (inactive); in experiment [2] (setting [8]) it was -0.191.

Turning to `O=C(C=Cc1ccccc1)NC(NC(=S)Nc1cccc2cccnc12)C(Cl)(Cl)Cl` (stereo not drawn), the values for the fold change in experiment [1] (setting [3]) and in experiment [1] (setting [4]) were 0.979 (inactive) and 0.343, respectively. The cell count came to 6780 in experiment [1] (setting [5]) and 6920 in experiment [1] (setting [6]). The figures for the z-score in experiment [2] (setting [7]) and in experiment [2] (setting [8]) were -0.276 (inactive) and 0.21, respectively.

On to `COC1CC2CCC(C)[C@@](O)(O2)C(=O)C(=O)N2CCCCC2C(=O)OC(C(C)CC2CCC(O)C(OC)C2)CC(=O)C(C)C=C(C)C(O)C(OC)C(=O)C(C)CC(C)C=CC=CC=C1C` (stereo partly drawn), for which the fold change is 0.994 (inactive) in experiment [1] (setting [3]) and 1.19 in experiment [1] (setting [4]). Besides, the results for the cell count in experiment [1] (setting [5]) and in experiment [1] (setting [6]) were 4070 and 4090, respectively. Moreover, the z-score in experiment [2] (setting [7]) stood at 0.132; in experiment [2] (setting [8]), 2.33.

As to `CCC(C)Nc1cc(C(=O)NC2CC3CCC(C2)N3c2ccc(C(=O)C3CC3)cn2)c(C)cc1C(N)=O` (stereo not drawn), the fold change in experiment [1] (setting [3]) is 0.94 (inactive); in experiment [1] (setting [4]), 0.437. Moreover, the results for the cell count in experiment [1] (setting [5]) and in experiment [1] (setting [6]) were 2340 and 2490, respectively. The z-score in experiment [2] (setting [7]) was 2.2 (active); in experiment [2] (setting [8]), -1.06.
